This is a sample that favours compounds with a hit; in the whole collection about 1.2% have one here.
GCN5L2 inh: blocks human GCN5L2 histone acetyltransferase | GCN5L2 HAT assay, ThioGlo1 CoA-SH fluorescence | Potency, µM (doses to about 58.9 µM), without a hit: at the highest dose activity change, negative = inhibition, hits mostly inhibitors | actives 0.21% (n = 390,000) | AID 504327; further: potency means the concentration at half of the fitted maximal effect
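Enzyme at 20nM final was mixed with library compounds for 15 min at room temperature. Peptide H3(1-25) at 75uM, acetyl-CoA at 70uM and ThioGlo1 at 50uM were then added. Plates were read immediately and after 20 min (Ex340nm/Em540nm).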
PI4K2A inh: PI4K2A (human) kinase inhibition. activity change, negative = inhibition, % at 76.9 µM. purified PI4K2A, ADP-Glo luminescence, 1 h; stronger effect = lower value. actives 0.13% (n = 420,000); in the data active means activity change below about -50%; inconclusive means mostly about -30% to -49%;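 further: -100% = wells without enzyme as full effect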
Target sequence (Q9BTU6 whole entry, looked up): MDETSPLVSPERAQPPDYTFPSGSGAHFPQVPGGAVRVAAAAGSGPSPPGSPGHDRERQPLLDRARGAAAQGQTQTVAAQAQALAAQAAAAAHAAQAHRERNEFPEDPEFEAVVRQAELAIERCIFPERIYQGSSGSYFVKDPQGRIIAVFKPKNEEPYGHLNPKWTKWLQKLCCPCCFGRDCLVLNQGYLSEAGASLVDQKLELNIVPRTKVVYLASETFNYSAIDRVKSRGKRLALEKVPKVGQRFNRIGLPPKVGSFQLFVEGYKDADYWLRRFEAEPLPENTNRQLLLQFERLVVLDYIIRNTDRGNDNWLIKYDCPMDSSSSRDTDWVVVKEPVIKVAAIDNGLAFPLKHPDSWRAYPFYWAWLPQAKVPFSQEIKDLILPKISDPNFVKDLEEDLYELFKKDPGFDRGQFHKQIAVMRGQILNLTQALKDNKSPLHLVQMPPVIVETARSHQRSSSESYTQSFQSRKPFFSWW
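In this quantitative HTS, ADP production by PI4K2A was quantified luminescently after 1 h at ambient temperature; 100 microM adenosine served as plate-quality control.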
GoLoco inh red: RGS12 GoLoco-Gai1 interaction inhibition; P63096; AID 880; Gai1:RGS12 GoLoco peptide FP, rhodamine, 10 min; actives 0.44% (n = 230,000); Potency, µM (series often up to 61.6 µM), for inactives: at the highest dose activity, negative = inhibition, hits mostly inhibitors; active means well fitted inhibition curve with a large enough effect, not every such curve was filed as active; inactive means no such curve, though single readings can be large or run the other way; further: potency means the concentration at half of the fitted maximal effect; nearly all actives have a fitted effect of over 30% in size
Pin1 inh: inhibitors of human Pin1. Q13526. Pin1 FP peptide displacement, HiFluor488, 10 min. Potency, µM (top dose mostly 115 µM), for the others: at the highest dose activity, negative = inhibition, most hits filed as inhibitors. actives 0.009% (n = 390,000). AID 504891; active means well fitted inhibition curve with a large enough effect in the polarisation, with a control signal flat, not every such curve was filed as active; inconclusive means small, poorly fitted or top-dose-only effect, or effect the other way, or a change in a side signal; inactive means no such curve, though single readings can be large or run the other way; the % refers to the polarisation; further: potency means the concentration at half of the fitted maximal effect
Target sequence (Q13526 whole entry, looked up): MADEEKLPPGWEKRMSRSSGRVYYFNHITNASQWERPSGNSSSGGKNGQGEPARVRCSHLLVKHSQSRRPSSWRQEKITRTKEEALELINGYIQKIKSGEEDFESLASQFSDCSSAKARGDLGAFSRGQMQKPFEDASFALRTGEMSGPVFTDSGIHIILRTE
PI5P4Ka inh: blocks human PI5P4K alpha kinase activity | P48426 | actives 1.2% (n = 330,000) | PI5P4Kalpha enzyme, ADP-Glo luminescence, 60 min; stronger effect = lower value | max response, %; active means max response of -50% or lower; inconclusive means between -30% and -50%; inactive means -30% or higher; further: value at the top dose of about 77 µM
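Single end-point luminescence (ADP-Glo) quantified ADP from PI5P4Kalpha turnover; ATP 5 microM final, 1 h at RT, 0.1% CHAPS and 0.28 mM EGTA in HEPES pH 7.4.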
PGK inhibitor: inhibitors of T. brucei phosphoglycerate kinase; actives 0.043% (n = 380,000); PGK/GAPDH coupled, Kinase-Glo luminescence, 60 min; Potency, µM (titrated, usually from 57.5 µM), inactives show top-dose activity change, negative = inhibition, actives largely listed as inhibitors; AID 602233; P07378; further: potency means the concentration at half of the fitted maximal effect; nearly all actives have a fitted effect of over 60% in size
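Recombinant glycosomal PGK reaction used 1,3-bisphosphoglycerate generated in-well by GAPDH (100nM final) in 100mM TEA pH 7.6, 5mM MgCl2, 0.01% Tween-20. After 60 minutes at room temperature, ATP was read by Kinase-Glo Plus luminescence end-point.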
The depositor's hits bear a star; i = inactive; ? = inconclusive; · = no result shown; [ ] = another dose, or the depositor's remark. Unless noted, the call rests on the fitted dose curve; in most records, active means well fitted curve in the direction sought with a large enough effect; inconclusive means small, poorly fitted or top-dose-only effect, or another doubt; inactive means no such curve, though single readings can be large; an effect the other way counts as inactive or inconclusive. Unless noted, on the % scale 0 is the no-effect control and ±100 the full control effect.

SMILES	GCN5L2 inh	PI4K2A inh	GoLoco inh red	Pin1 inh	PI5P4Ka inh	PGK inhibitor
CCCCCCCCCn1ccc(=N)cc1	-7%	-11	2%	2%	6	i
CCCOC(=O)c1c(NC(=O)C2C3C=CC(C3)C2C(=O)O)sc2c1CCC(C)C2 (stereo unspecified)	0%	1	-9%	?	-59*	-13%
CCOC(=O)/C=C/C(=O)Nc1ccccc1-c1ccccc1NC(=O)/C=C/C(=O)OCC	-1%	10	5%	10%	-6	-4%
Cc1cccc(-c2onc3ccc(C(=O)/C=C/N(C)C)cc23)c1	-29%	-1	·	8%	-68*	·
N#C/C(=C\c1ccc(O)c(O)c1)C(=O)c1ccc(O)c(O)c1	-11%	-11	34%	48%	-60*	1.1µM*
O=C(NCCN1CCC(n2c(=O)[nH]c3ccccc32)CC1)c1ccc(C(F)(F)F)cc1C(F)(F)F	·	1	·	·	-3	·
Cc1nc(S/C(=C\c2ccc(-c3ccc(C(=O)O)c(Cl)c3)o2)C(=O)O)n[nH]1	-9%	-18	-7%	25%	-71*	?
CC(C)NC(=O)c1ccccc1NC(=O)C1CCCO1 (stereo unspecified)	-4%[0.501 µM]	1	7%	-7%	·	i
CN1CCN(C2=C(Cl)C(=O)c3ccccc3C2=O)CC1	·	-55*	·	67µM*	-4	?
CCOc1ccc(OCCNCc2ccc(OC(C)C(=O)N(C)C)c(OCC)c2)cc1 (stereo unspecified)	18%	13	·	-2%	4	i
C=CCn1c(SCC(=O)NC2CCCC2)nc2scc(-c3ccco3)c2c1=O	-8%	?	-2%	84%	-83*	5%
COC(=O)c1ccc(C)c(NC(=O)CCSc2ccc(Cl)cc2)c1	?	7	-18%	-2%	1	-6%
CC(C(=O)O)N1C(=O)/C(=C/C=C/c2ccco2)SC1=S (stereo unspecified)	7.9µM*	?	-7%	·	-101*	7.9µM*
CCOC(=O)Cn1c2[n+](c3ccccc31)CC(O)CS2 (stereo unspecified)	-12%	0	16µM*	3%	·	4%
Nc1ncc(Br)cc1S(=O)(=O)NCCc1ccccc1	-10%	4	·	0%	6	4%
COc1ccc(NC(=O)c2cc(Cl)ccc2NC(=O)c2ccco2)c(OC)c1	-9%	-3	0%	3%	-2	-3%
N=c1oc2c3c4c(cc2cc1C(=O)Nc1ccccc1)CCCN4CCC3	-1%	-4	4µM*	?	2	7%
Cc1ccc(CN2C(=O)N/C(=C\c3cccn3-c3cccc(C(=O)O)c3)C2=O)cc1	?	-25	10%	-22%	?	?
COC(=O)C1=C(C)N(CCCC(=O)O)C(=O)NC1c1cc2c(cc1[N+](=O)[O-])OCO2 (stereo unspecified)	-1%	-2	-36%	?	-62*	-3%
COc1cccc(-c2cc(NC=O)c3ncc(-c4ccc(C(C)=O)cc4)n3c2)c1	·	-1	·	·	-68*	·
CC[N+]1(C)CCC(=C2c3ccccc3CC(=O)c3sccc32)CC1 (stereo unspecified)	1%	-2	-2%	-8%	·	i
O=C(NCc1ccccc1)c1ccc2c(c1)S(=O)(=O)c1cc(Cl)ccc1C2=O	-5%	-2	·	1%	10	-2%
N#C/C(=C(/O)COC(=O)c1ccc(Cl)c(S(=O)(=O)N2CCOCC2)c1)c1nc2ccccc2[nH]1	1%	-2	24%	-8%	-10	i
COC(=O)/C=C1\S/C(=N/N=C/c2ccccc2)NC1=O	-12%	0	-5%	3%	-1	-7%
COc1cccc(CNc2nn[nH]n2)c1OC	-10%	3	-3%	8%	-6	-5%
SMILES	GCN5L2 inh	PI4K2A inh	GoLoco inh red	Pin1 inh	PI5P4Ka inh	PGK inhibitor
CCc1ccc(N=C2NC(=O)/C(=C/c3ccc(OCC(=O)O)c(OC)c3)S2)cc1	-18%	-5	·	·	-75*	i
O=C1NC(=O)/C(=C/c2ccc3nccnc3c2)S1	-9%	-8	·	·	·	·
Cc1ccc(OCC(=O)Nc2ccc3c(c2)OCO3)c(C)c1	-5%	-1	11%	-1%	0	1%
CC1=C(C)CS(=O)N(c2ccc(S(N)(=O)=O)cc2)C1 (stereo unspecified)	-5%	-52*	-9%	-3%	5	3%
O=C(N/N=C\c1ccc(Sc2ccccn2)o1)c1cccc(F)c1	-7%	-2	-4%	4%	·	-4%
COc1ccc(C2CCCN2C(=S)Nc2ccc(C)cc2C)cc1OC (stereo unspecified)	-1%	1	9%	-2%	2	i
Cc1[nH]n(-c2ncc(-c3ccc(Cl)cc3)s2)c(=O)c1C(c1ccc(Cl)cc1)C(C#N)C#N (stereo unspecified)	31%	30	14%	·	-70*	-2%
COc1ccc(NC(=O)CSc2nc(NS(=O)(=O)c3ccccc3)cc(=O)[nH]2)cc1	?	-53*	5%	·	·	?
CCCCCCCCCCCCCCOc1ccc(C(=O)O)o1	7.1µM*	·	·	·	·	·
O=C(O)CCCCC1CCSS1 (stereo unspecified)	3.2µM*	-2	-10%	-1%	1	-7%
CC1=NN(c2ccccc2)C(=O)/C1=C\C=C\c1ccccc1	?	2	5%	1%	17	-9%
Nc1ccc2cccc(O)c2c1	·	-26	·	?	-80*	-9%
C(=C\c1ccccc1)/C=N/Nc1ccc2nncn2n1	-9%	0	3%	1%	-11	i
CCc1nnc(NC(=O)CC(=O)Nc2ccccc2C(=O)O)s1	-8%	-8	9%	-5%	·	11%
CCOC(=O)CCC(NC(=O)CCC(=O)NC(CCC(=O)OCC)C(=O)OCC)C(=O)OCC (stereo unspecified)	0%	1	3%	-1%	-3	0%
CCCCN(C(=O)c1cccc(-n2cccc2)c1)c1c(N)n(CCCC)c(=O)[nH]c1=O	-5%	-22	·	?	?	-9%
CN(C)C=Nc1c(Br)cc(Br)c2nonc12	-21%	-56*	-93%	?	-4	-3%
COc1cccc(/C=C/C(=O)OCC(=O)Nc2ccc(Cl)c(S(=O)(=O)N(C)C)c2)c1	-16%	1	1%	7%	-2	-4%
OC1CCCN(Cc2cn(Cc3ccccc3)nc2-c2cc3ccccc3o2)C1 (stereo unspecified)	-3%	0	12%	-6%	-4	-1%
